Results as given in PubChem BioAssay AID1852 (Sanford-Burnham Center for Chemical Genomics, 2009).
In all, about 2,500 compounds went through this assay and about 1,100 (44%) were called active. So high a share suggests a set chosen from earlier hits. The list shows a part of the results. A number with no mark means an inactive call.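 The calls were made as follows: active = inhibition above 50% at 4 µM in the single-point screen; inactive = inhibition of 50% or less.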

experiment: TNF-a-driven NF-kB reporter inhibitors, primary screen, selectivity assay for NOD1/NOD2 signaling inhibitor project, cell-based, HEK293T NF-kB-Luc, luminescence (AID 1852); settings: TNF-a induced, 14 h, at 4 µM, active compounds read high

Row | SMILES | inhibition
1 | Cc1[nH]c(=O)c(C(=O)/C=C/c2ccccc2F)c2c1CCCC2 | 97.7% (active)
2 | Cc1cccc(Nc2nc(N)nc(CCl)n2)c1 | 25.3%
3 | Cn1cccc1Cc1nnc(SCC(=O)Nc2cccc(F)c2)n1-c1ccc(F)cc1 | -4.7%
4 | Cc1ccccc1NC(=O)C1CCN(c2cc(-c3ccccc3)nc3ncnn23)CC1 | 46%
5 | COc1ccc(C2CC(c3cccs3)=NN2C(=O)CCl)cc1OC (stereo not drawn) | 47.4%
6 | O=[N+]([O-])c1ccc(Oc2ccc(F)cc2Br)c2ccncc12 | 66.6% (active)
7 | CN1/C(=C\C=[N+](C)c2ccccc2)C(C)(C)c2ccccc21 | 49.5%
8 | O=[N+]([O-])c1ccc(N/N=C/c2sc(N3CCOCC3)nc2-c2ccccc2)c(S(=O)(=O)Nc2ccc(Cl)cc2)c1 | 60.9% (active)
9 | CCN1/C(=C\c2ccc3cc(C)ccc3[n+]2CC)Sc2cc(C)c(C)cc21 | 65.4% (active)
10 | Cc1nc(Nc2cnc(/C=C/c3cc(C(=O)Nc4cccc(C(F)(F)F)c4)ccc3C)cn2)cc(N2CCNCC2)n1 | -21.5%
11 | Cc1ccc(-c2csc(NC(=O)c3ccc4c(=O)n5c(nc4c3)CCCCC5)n2)cc1 | 97.1% (active)
12 | C=CCn1c(SCC(=O)Nc2sccc2C(N)=O)nc2sc(CC)cc2c1=O | 44.9%
13 | CCOc1ccccc1-n1c(SCC(=O)Nc2ccccc2C(=O)O)nc2ccccc2c1=O | -2.7%
14 | COc1cccc(/C=N/NC(=O)CNC(=O)/C=C\c2ccccc2)c1O | 82.6% (active)
15 | Cc1ccc(C(C)C)c(OCc2ccc(C(=O)N/N=C/c3ccc(C(=O)O)cc3)cc2)c1 | 64.9% (active)
16 | Cc1nc(N2CCN(c3ccccn3)CC2)c2c(C)c(C(=O)N3CCN(c4ccc(F)cc4)CC3)sc2n1 | -51.2%
17 | COc1ccc(-c2csc3ncnc(NCCN4CCOCC4)c23)cc1 | 89.9% (active)
18 | CC(=O)c1cn(CCOc2cc(C)ccc2C)c2ccccc12 | 60.4% (active)
19 | COc1ccccc1CNS(=O)(=O)c1ccc2c(c1)N(C(C)=O)CC(C)S2 (stereo not drawn) | 35.3%
20 | COc1cccc(/C=N/NC(=O)c2c(C)nc3ccc(Cl)cn23)c1O | 46.8%
21 | Cc1nc(C2CCC3C4CCC5=CC(=O)CC[C@]5(C)C4CC[C@]23C)cs1 (stereo partly drawn) | 34.9%
22 | Oc1nc(Nc2ccc(Cl)cc2Cl)sc1/C=C1\C=Nc2ccccc21 | 5.6%
23 | COc1cccc(Nc2nc3ccccc3nc2NS(=O)(=O)c2cccs2)c1 | 7.5%
24 | Cc1ccc(Cc2cnc(N3C(=N)SC(C)C3=O)s2)cc1 (stereo not drawn) | 103% (active)

Row | SMILES | inhibition
25 | COc1nc(Nc2nc3ccccc3c(=O)[nH]2)nc2ccc(C)cc12 | 67.4% (active)
26 | O=C(NCC1CCN(Cc2ccc(Cl)cc2)CC1)C1CCCN(c2ncnc3c2nc2n3CCCCC2)C1 (stereo not drawn) | 57.9% (active)
27 | COc1ccc(-c2cn[nH]c2-c2ccc(OC)cc2)cc1 | 63.6% (active)
28 | Fc1ccc(Sc2nc(-c3ccccc3)nnc2C(F)(F)F)cc1 | 40.3%
29 | COc1ccc(COC(=O)NC2CCN(S(=O)(=O)c3ccc(OC)cc3)CC2)cc1 | 20.6%
30 | CC(C)C(=O)N1CCN(c2nc(-c3ccc(Cl)cc3)cs2)CC1 | -37.6%
31 | CCc1nc(SCC(=O)N2c3ccccc3CC2C)c2c(C)c(C)sc2n1 (stereo not drawn) | -10%
32 | COc1ccccc1NS(=O)(=O)c1cccc(-n2c(O)c(C=Nc3ccccc3C(=O)O)c3ccccc3c2=O)c1 | 69% (active)
33 | Cc1c(N=C2C=CC(=O)c3ccccc32)c(=O)n(-c2ccccc2)n1C | 76.4% (active)
34 | COC(=O)c1ccc(Nc2c([N+](=O)[O-])c(=O)oc3ccccc23)cc1 | 99.5% (active)
35 | CCN(CC)c1ccc(/C=C/c2cccc[n+]2C)c(OC)c1 | 66.8% (active)
36 | COc1ccc(C2=Nn3c([n+](C)c4ccccc43)SC2)cc1 | 32.8%
37 | COc1ccc(-c2cn[nH]c2-c2ccc(OCc3ccccc3F)cc2O)cc1OC | -1.5%
38 | CC(/C=C1\SC(=S)N(c2ccc(C(=O)O)cc2)C1=O)=C\c1ccccc1 | 3.6%
39 | CC(C)Cn1c(N)c(C(=O)COC(=O)CC23CC4CC(CC(C4)C2)C3)c(=O)n(C)c1=O | 26.6%
40 | CC(=O)c1ccc(Nc2nc3ccccc3nc2NS(=O)(=O)c2cccs2)cc1 | 12.2%
41 | Cc1c(C(=O)N2CCN(Cc3ccc4c(c3)OCO4)CC2)sc2ncnc(N3CCN(c4ccccc4)CC3)c12 | 98.5% (active)
42 | Cc1cc(NC(=O)CCS(=O)(=O)c2nc(-c3ccccc3)cc(C(F)(F)F)n2)no1 | 46.7%
43 | CCCCC(=O)/C=C/n1c(=S)oc2ccccc21 | -6.6%
44 | COc1c(F)c(F)c(C(=O)Nc2cccc(Cl)c2N2CCOCC2)c(F)c1F | 46.2%
45 | COc1ccccc1/C=C1\S/C(=N/NC(=O)c2cccc(Br)c2)NC1=O | -30.6%
46 | O=C(Cn1nc([N+](=O)[O-])nc1Br)NC(c1ccccc1)c1ccccc1 | -0.7%
47 | Cc1ccc(C2=NOC(=O)/C2=C\C=C\c2ccccc2)cc1 | 94.8% (active)
48 | O=C(CCl)Nc1ccccc1C(=O)NCc1ccccc1 | -4%

Row | SMILES | inhibition
49 | COc1ccc(C(=O)NC2CCCc3c2cnn3-c2ccccc2F)o1 (stereo not drawn) | -21.5%
50 | Cc1ccc(CS(=O)(=O)c2ncc(Cl)c(C(=O)Nc3nnc(C(C)C)s3)n2)cc1 | 85.6% (active)
51 | COc1cccc(N2CCN(c3ncnc4c3[nH]c3ccc(F)cc34)CC2C)c1 (stereo not drawn) | 110% (active)
52 | O=C(Nc1nnc(-c2ccc(F)cc2)o1)c1cc(Cl)sc1Cl | 96.6% (active)
53 | O=C1NC(=O)/C(=C\c2ccc(Oc3cnccn3)cc2)S1 | -64.2%
54 | O=S1(=O)C=C(Sc2nc3cc(Cl)ccc3o2)c2ccccc21 | 91.1% (active)
55 | Cc1c(C(=O)N/N=C/c2ccoc2)cccc1[N+](=O)[O-] | -12.6%
56 | Cc1ccc(CNC(=O)[C@H](C)[C@H]2C[C@]2(C)[C@H](NC(=O)OCc2ccccc2)c2ccccc2)o1 | 1.6%
57 | COC(=O)CSc1nnc(-c2sc3ccccc3c2Cl)o1 | 48.5%
58 | CCOC(=O)N1CCN(C(=O)c2ccc(Cn3c(=S)[nH]c4cc5c(cc4c3=O)OCO5)cc2)CC1 | 55.2% (active)
59 | O=C(Nc1ccc(N2CCN(C(=O)c3ccccc3F)CC2)cc1)c1cncc(Br)c1 | 72.9% (active)
60 | N#Cc1cccc(NC(=O)Cn2cnc(S(=O)(=O)N3CCc4ccccc43)c2)c1 | 8.2%
61 | NC(=S)Nc1cccc2cn[nH]c12 | 75.7% (active)
62 | CCOc1cc(/C=C2\CCC/C(=C\c3cc(Cl)c(O)c(OCC)c3)C2=O)cc(Cl)c1O | 87.7% (active)
63 | O=C(Nc1ccc(S(=O)(=O)Nc2ccc(F)cc2)cc1)c1ccc(CN2CCOCC2)cc1 | 61.1% (active)
64 | COC(=O)c1scc(S(=O)(=O)C(C)C)c1N/N=C(\C#N)C(=O)c1ccc(Cl)cc1 | 27.4%
65 | CCc1ccc(S(=O)(=O)/N=C2\C=C(Nc3ccc(C(=O)O)cc3)C(=O)c3ccccc32)cc1 | 49.3%
66 | Cc1ccc(-n2[nH]c3c4c(ccc3c2=O)C(=O)c2ccccc2C4=O)cc1 | 99.4% (active)
67 | O=C(c1ccccc1)c1nn(-c2ccc(Cl)cc2)c(=O)cc1C(F)(F)F | 54.8% (active)
68 | Cc1ccccc1-n1cnc2c(sc3nc(N4CCOCC4)c4c(c32)CCCC4)c1=O | 18.7%
69 | Cc1c(CCC(=O)O)c(=O)oc2c(C)c3occ(-c4ccc(Cl)cc4)c3cc12 | 59.5% (active)
70 | COc1cccc(N=Nc2ccc(O)c3ncccc23)c1 | 61% (active)
71 | Cc1c(Cl)cccc1NC(=S)N=Nc1c(O)n(CN2CCOCC2)c2ccccc12 | 70.8% (active)
72 | FC(F)(F)c1cnc(NNC(=S)Nc2ccccc2Cl)c(Cl)c1 | -6.8%

Row | SMILES | inhibition
73 | CNC(=S)N(CCc1c(C)[nH]c2ccc(Cl)cc12)Cc1cc(OC)c(OC)c(OC)c1 | 36.1%
74 | O=C(Oc1cc2oc(=O)cc(-c3ccccc3)c2cc1Cl)C1CCCCC1 | 77.6% (active)
75 | O=C(NCCc1ccccc1)c1ccc2c(c1)OCCCO2 | 100% (active)
76 | Cc1ccc(Nc2nc(N)nc(CCl)n2)cc1 | -3.9%
77 | CC(C)(C)c1nc(SCC(=O)Nc2nc3c(s2)CCCC3)c2ccccc2n1 | -17.1%
78 | CCN1C(=O)/C(=C/c2nc3ccccc3c(=O)n2-c2ccc(C)cc2)c2ccccc21 | 23.6%
79 | CC(=O)c1ccc(N2CCN(C(=S)Nc3ccc(Oc4ccccc4)cc3)CC2)cc1 | 41.5%
80 | CC(C)NC(=S)NC(c1ccccc1)(c1ccccc1)c1ccccc1 | 19.3%
81 | CN(Cc1ccccc1)C1=CC(=[N+]2CCCCC2)CC(C)(C)C1 | 58.1% (active)
82 | COc1cccc(N=Nc2ccc3cccnc3c2O)c1 | 54.2% (active)
83 | O=C(CCl)N(c1ccccc1)c1ccccc1 | 63.7% (active)
84 | O=C(c1[nH]ncc1-c1ccccc1)C1CO1 (stereo not drawn) | 2.8%
85 | Cc1ccc(C)c(SCC(=O)OC/C(O)=C(\C#N)c2nc3ccccc3[nH]2)c1 | 52.5% (active)
86 | CCOc1cccc2sc(NC(=O)CCS(=O)(=O)c3ccccc3)nc12 | -6.7%
87 | CCCCCCCCn1ccc(=N)cc1 | 62.3% (active)
88 | Cc1ccc(NC(=O)Nc2nnc(-c3ccncc3)s2)cc1C | 43.3%
89 | COc1cc(SC)ccc1C(=O)Nc1nc2ccccc2[nH]1 | 103% (active)
90 | C=CCn1c(C)cc(C(=O)COc2ccc(C)nc2[N+](=O)[O-])c1C | 30%
91 | COc1ccc(Br)cc1/C=C/c1ccc2cccc(O)c2n1 | 52.6% (active)
92 | CSCc1nnc(NC(=O)c2ccc(S(=O)(=O)N(CC(C)C)CC(C)C)cc2)o1 | 80.1% (active)
93 | Cc1ccc(S(=O)(=O)NCc2ccc(C(=O)N3CCN(c4ccc([N+](=O)[O-])cc4)CC3)cc2)cc1 | 43.8%
